Gal4-VP16 FLuc – Gal4-VP16 reporter inhibition counter-screen; 310,000 tested, 3.5% active; Potency, µM (top dose mostly 53.6 µM), for inactives: at the top dose activity, negative = inhibition, most hits filed as inhibitors; AID 2546; Drosophila S2 Gal4-VP16 UAS-luciferase, luminescence, 20 h;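 further: Gal4-VP16 expression switched on by copper sulfate through the metallothionein promoter; potency means the concentration at half of the fitted maximal effect; nearly all actives have a fitted effect of over 50% in size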
TDP1 cell noCPT – qHTS for Inhibitors of human tyrosyl-DNA phosphodiesterase 1 (TDP1): qHTS in cells in absence of CPT; Potency, µM (series often up to 46.2 µM), for inactives: top-dose activity change, negative = growth inhibition, hits mostly inhibitors; AID 686978, 2013; DT40 Tdp1-/- hTDP1 cells, no CPT, ATP luminescence, 48 h; 420,000 tested, 15% active; further: potency means the concentration at half of the fitted maximal effect; nearly all actives have a fitted effect of over 55% in size
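Chicken DT40 Tdp1-/- cells stably complemented with human TDP1 were seeded at 400 cells/well with DMSO in place of 20 nM camptothecin. After compound pinning, cells grew at least 48 hr at 37 °C; viability read by CellTiter-Glo luminescence.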
DT40 TDP1 CPT – growth inhibition of DT40 Tdp1-/-;hTDP1 cells with camptothecin (screen for TDP1 inhibitors); chicken DT40 Tdp1-/-;hTDP1 cells + 20 nM CPT, ATP luminescence, 48 h; Potency, µM (series often up to 46.2 µM), inactives show top-dose activity change, negative = growth inhibition, most hits filed as inhibitors; 420,000 tested, 12% active; AID 686979; further: potency means the concentration at half of the fitted maximal effect; nearly all actives have a fitted effect of over 55% in size
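Chicken DT40 Tdp1-/- cells stably complemented with human TDP1 were seeded at 400 cells/well in medium containing 20 nM camptothecin, exposed to pin-transferred compounds, and grown at 37 °C for at least 48 hr. Viability was read as ATP luminescence.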
IL-1B inflam inh – blocks inflammasome-driven IL-1 beta release; activity change, % at 57.5 µM; THP-1 LPS/ATP IL-1B secretion, AlphaLISA, 16 h; hits give low values; 360,000 tested, 4.7% active; in the data active means activity change below about -50%; inconclusive means mostly about -30% to -49%
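THP-1 cells pretreated 1 hr with compounds (up to 57.5 uM final), then stimulated with LPS (250 ng/mL final) plus ATP (1.25 mM final); secreted IL-1B measured by AlphaLISA after 16 hr, decreased signal indicating inhibition.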
ELG1 repair inh – blocks ELG1-dependent DNA repair in HEK293T cells; HEK293T ELG1-luciferase reporter, luminescence, 16 h; DNA damage induced by 5-fluorouridine; Potency, µM (doses to about 46.1 µM), inactives show top-dose activity change, negative = inhibition, actives largely listed as inhibitors; 330,000 tested, 2.3% active; AID 504467; further: potency means the concentration at half of the fitted maximal effect; nearly all actives have a fitted effect of over 55% in size
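Cells (2,000 per well) received 5-fluorouridine plus test compound or DMSO and were incubated 16 hr at 37 °C, 5% CO2. Luciferase activity was read by luminescence 30 min after ONE-Glo addition; signal suppression marked inhibition of damage-induced ELG1 function.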
RORg inh – blocks mouse ROR gamma transcriptional activity; Potency, µM (titrated, usually from 53.6 µM), for the others: at the highest dose activity change, negative = inhibition, hits mostly inhibitors; Drosophila S2 Gal4-RORgamma UAS-luciferase reporter, 20 h; AID 2551; P51450; 310,000 tested, 5.4% active; further: potency means the concentration at half of the fitted maximal effect; nearly all actives have a fitted effect of over 60% in size
Target sequence (P51450 whole entry, looked up, the tested form may be a part): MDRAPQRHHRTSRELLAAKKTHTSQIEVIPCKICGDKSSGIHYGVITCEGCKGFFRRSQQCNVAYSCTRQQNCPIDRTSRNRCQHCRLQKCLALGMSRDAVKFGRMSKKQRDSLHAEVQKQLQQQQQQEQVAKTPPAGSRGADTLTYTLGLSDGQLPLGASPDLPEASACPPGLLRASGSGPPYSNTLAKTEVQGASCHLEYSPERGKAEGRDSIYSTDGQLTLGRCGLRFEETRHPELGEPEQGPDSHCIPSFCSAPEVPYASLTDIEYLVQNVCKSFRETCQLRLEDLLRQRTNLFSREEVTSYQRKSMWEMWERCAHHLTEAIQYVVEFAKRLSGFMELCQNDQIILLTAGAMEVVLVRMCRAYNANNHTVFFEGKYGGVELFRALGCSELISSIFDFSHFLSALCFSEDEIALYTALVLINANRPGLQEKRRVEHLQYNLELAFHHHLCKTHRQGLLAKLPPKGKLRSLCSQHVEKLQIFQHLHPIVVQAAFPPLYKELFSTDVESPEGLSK
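Using a luciferase readout, inhibitors were identified by reduced reporter activity in Drosophila cells coexpressing a copper-inducible Gal4–ROR gamma fusion and UAS-driven Photinus luciferase, incubated 20 hr after 700 uM copper sulfate.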
The depositor's hits bear a star; ? = inconclusive; . = no result shown; ! = not confirmed by another sample; [ ] = dose if it differs, or a comment. A selection: hits, their analogues and other compounds. The true share with any hit is near 21%. Unless noted, the call rests on the fitted dose curve; in most records, active means well fitted curve in the direction sought with a large enough effect; inconclusive means small, poorly fitted or top-dose-only effect, or another doubt; inactive means no such curve, though single readings can be large; an effect the other way counts as inactive or inconclusive. On the % scale 0 is the no-effect control and ±100 the full control effect.

SMILES	Gal4-VP16 FLuc	TDP1 cell noCPT	DT40 TDP1 CPT	IL-1B inflam inh	ELG1 repair inh	RORg inh
CCCCn1nnnc1C(CCc1ccccc1)N1CCC(n2c(=O)[nH]c3ccccc32)CC1 (stereo unspecified)	.	12µM*	12µM*	-56*	.	.
COc1cc(OC)c(OC)cc1CN1CCN(C(=O)COc2ccc3ccccc3c2)CC1	-3%	26µM*	?	?	?	38%
Cc1ccc(CN2CCCC(C(=O)c3sccc3C)C2)o1 (stereo unspecified)	-11%	21µM*	3%	-10	5%	-18%
CN=C1CN=C(c2ccc[nH]2)c2cc(Cl)ccc2N1	.	0.11µM*	0.079µM*	.	.	.
Cc1cc(-c2ccccc2)cc(-c2ccccc2)[n+]1CCc1ccccc1	.	0.21µM*	0.18µM*	?	?	.
O=S(=O)(c1cc(Cl)cc(Cl)c1)N1Cc2cc(N3CCOCC3)ccc2-n2nncc2C1	.	?	?	0	.	.
COc1ccc(NC(=O)CCn2cnc3onc(-c4ccc(F)cc4)c3c2=O)cc1OC	.	2.9µM*	2.9µM*	.	.	.
CCCCn1nnnc1C(CCSC)N1CCC(n2c(=O)[nH]c3ccccc32)CC1 (stereo unspecified)	.	9.2µM*	12µM*	-4	.	.
Clc1ccc(C(c2ccccc2Cl)C(Cl)(Cl)Cl)cc1 (stereo unspecified)	5%	.	.	.	.	4%
COc1ccc(-c2n[nH]c(=S)n2-c2ccc3c(c2)OCCO3)cc1OC	4%	2%	-18%	7	?	-31%
COC(=O)c1ccc(N2CCN(C)CC2)c([N+](=O)[O-])c1	-7%	0%	5%	-6	18%	-2%
OC(c1ccc(Cl)cc1)(c1cncnc1)c1ccccc1Cl (stereo unspecified)	-1%	.	.	.	.	24%
O=C(N/N=C/c1c(O)n(Cc2ccc(F)cc2)c(=O)[nH]c1=O)c1ccccc1O	?	?	13µM*	35	-1%	?
CC(=O)OC1CC[C@@]2(C)C3CC(=O)[C@]4(C)C(C(C)=O)=CCC4C3CC[C@H]2C1 (stereo partly specified)	-2%	?	-4%	.	.	-16%
COc1cc([C@@H]2c3cc4c(cc3[C@@H](OC)[C@H]3COC(=O)[C@H]23)OCO4)cc(OC)c1O	-15%	1.3µM*	1.2µM*	71	11%	14%
CC(C)c1ccc(N2C(=O)NC(=O)/C(=C\C=C\c3ccco3)C2=O)cc1	4.5µM*	?	?	-100*	?	?
COc1ccc(CN2C(=O)NC(=O)/C(=C\c3cc(OC)c(OC)c(OC)c3)C2=O)cc1	-14%	?	18µM*	-16	?	33%
C=CCN1CC[C@]23CCCC[C@H]2[C@H]1Cc1ccc(O)cc13	.	?	2%	.	.	.
CC12CC[C@H]3[C@@H](CCC4(O)C[C@H](O)CCC34/C=N/NC(=O)c3ccc(O)cc3)C1(O)CCC2C1=CC(=O)OC1 (stereo partly specified)	10µM*	1%	1%	9	4%	8.9µM*
CCC(=Nc1ccc2c(c1)CCC2)c1c(O)n(C2CCCCC2)c(=O)[nH]c1=O	17%	18µM*	29µM*	20	11%	?
CN=C(SCC(=O)c1cccc(Cl)c1)c1c(O)n(C)c(=O)n(C)c1=O	?	?	-17%	4	?	28%
Fc1cccc(-c2ccc3c(c2)CNCc2cnnn2-3)c1	.	-9%	-18%	12	.	.
O[C@@H]1CCCC[C@@H]1N1CCC(c2ccccc2)CC1	.	8%	-3%	.	.	.
COCCNC(=O)Cn1cc(/C=C2\C(=O)NC(=O)N(c3ccccc3F)C2=O)c2ccccc21	-26%	-2%	-19%	37	14%	20%
CC(C)COP(=O)(c1ccc(N(C)C)cc1)C(O)c1ccc(Br)cc1 (stereo unspecified)	7%	-26%	?	-12	-27%	15%
SMILES	Gal4-VP16 FLuc	TDP1 cell noCPT	DT40 TDP1 CPT	IL-1B inflam inh	ELG1 repair inh	RORg inh
COc1cc2c3cc1Oc1cc(ccc1O)C[C@@H]1c4c(cc(OC)c(O)c4Oc4cccc(c4)C[C@H]3N(C)CC2)CC[N+]1(C)C	-4%[17 µM]	.	.	.	.	3%[16.9 µM]
Cc1cc(=O)[nH]c(SCc2nc3ccccc3c(=O)n2-c2ccccc2C)n1	2%	-19%	-1%	39	4%	-7%
COc1ccc2c3c([nH]c2c1)C(C)=NCC3	3%	18µM*!	?	-84*	9.2µM*	?
COC(C)C(O)(C(=O)OC1=CCN2CC[C@H](O)[C@H]12)C(C)C (stereo partly specified)	2%	21µM*	11µM*	.	.	-11%
COC(=O)C1=C(c2cccc(OC)c2OC)C[C@@H]2CC[C@H]1N2C(=O)NCc1ccco1	.	-5%	-2%	19	.	.
Cc1cccc(N2CCN(C(=O)CCCCn3c(=O)[nH]c4ccsc4c3=O)CC2)c1C	.	18µM*	?	.	.	.
C=C(COC(C)=O)CC1CC(O)[C@]2(C)OC3CC4OC5C[C@]6(C)O[C@]7(C)CCC8OC9C[C@]%10(C)OC%11C(C)=CC(=O)OC%11CC%10OC9C[C@@H](C)C8OC7CC6O[C@]5(C)C/C=C\C4OC3CC2O1 (stereo partly specified)	-13%	?	23µM*	-13	0%	12%
O=C(Nc1nccs1)C(Cl)(Cl)Cl	?	-15%	-2%	-10	5%	?
Cc1cnc(SCc2ccccn2)nc1C1CCCN(C(=O)c2scc3c2CCCC3)C1 (stereo unspecified)	.	10µM*	12µM*	.	.	.
CCCCCCCCN1C(=O)[C@H](CC(=O)NCCCC)C[C@@]2(C(=O)OCC)CCCC=C12	.	12µM*	9.2µM*	0	.	.
CN(CC(=O)Nc1ccccc1-c1ccccc1)C1CCCCC1	-6%	?	23µM*	-10	1%	29%
COC(=O)C(O)(c1ccc(NC(=S)NC(=O)c2ccc(Cl)cc2Cl)cc1)C(F)(F)F (stereo unspecified)	?	15µM*	?	-1	-12%	5µM*
O=C(CCN1CCN(CCO)CC1)N1c2ccccc2Sc2ccc(C(F)(F)F)cc21	-4%	23µM*	?	?	-1%	43%
CC(C)CN(C(=O)CN1CC=C(c2ccccc2)CC1)c1c(N)n(CC(C)C)c(=O)[nH]c1=O	8%	18µM*	?	-6	-4%	-4%
O=c1[nH]cc(N(CCCl)CCCl)c(=O)[nH]1	4%	-15%	-17%	.	.	-29%
Nc1c(C(=O)NCc2ccco2)c2nc3ccccc3nc2n1Cc1ccc(F)cc1	20%	?	15µM*	?	?	-39%
COC(=O)c1ccc(N=C(c2ccccc2)c2c(O)n(C)c(=O)n(C)c2=O)cc1	0%	23µM*	?	-7	?	5%
COc1cc2c(cc1OC)-c1c(O)c(OC)cc3c1[C@H](C2)N(C)CC3	-21%	24µM*	?	.	.	-28%
CN(C)c1ccc(/C=C/c2cc[n+](C)c3ccccc23)cc1	0%[10 µM]	0.23µM*	0.41µM*	-102*	4%	19%

Compound activity (PubChem)
